{"source": "PubChem BioAssay (NCATS)", "note": "Results filed as inconclusive are left out. Entries that show only a call come without a potency. The source made the active and inactive calls. Calls come from the whole dose curve; as a rule, active = well fitted inhibition curve with a large enough effect; inconclusive = small, poorly fitted or top-dose-only effect; inactive = no such curve, though single readings can be large or run the other way. Potency is the fitted concentration of half-maximal effect.", "data": [{"test_system": "Zika virus NS2B-NS3 protease (unlinked)", "test": "Optimization of GU AMC qHTS for Zika virus inhibitors: Unlinked NS2B-NS3 protease assay (AID 1347151); note: nearly all actives have a fitted effect of over 80% in size", "details": "recombinant ZIKV NS2B-NS3 protease, fluorogenic AMC substrate; series mostly up to 52.5 µM", "procedure,_shortened": "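Fluorescence gain (340/450 nm) over 15 min at room temperature, ~20% conversion, gave percent inhibition fitted to a 4-parameter Hill equation; enzyme was unlinked NS2B-NS3 (25 nM final), pH 8.0 Tris buffer.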", "values": [{"compound": "Cc1cc([C@@H]2CCCN2C)on1", "Potency": "inactive"}, {"compound": "CCCN1CCC[C@@H](c2cccc(O)c2)C1", "Potency": "inactive"}, {"compound": "C[C@H](N)Cc1cccc(C(F)(F)F)c1", "Potency": "inactive"}, {"compound": "CC(C)NP(=O)(NC(C)C)OP(=O)(NC(C)C)NC(C)C", "Potency": "inactive"}, {"compound": "O=c1ccc2[nH]cc(C3=CCNCC3)c2[nH]1", "Potency": "37.7 µM (active)"}, {"compound": "O=[N+]([O-])/C=C/c1ccc2c(c1)OCO2", "Potency": "inactive"}, {"compound": "Nc1cc2c(ncn2CCOCP(=O)(O)O)c(=O)[nH]1", "Potency": "inactive"}, {"compound": "O=C1C=CC(=O)C=C1", "Potency": "inactive"}, {"compound": "NCCCP(=O)(O)O", "Potency": "inactive"}, {"compound": "COc1ccc2c(c1O)-c1cccc3c1[C@@H](C2)N(C)CC3", "Potency": "29.9 µM (active)"}, {"compound": "CCn1cnc2c(Nc3cccc(Cl)c3)nc(N[C@@H]3CCCC[C@@H]3N)nc21", "Potency": "inactive"}, {"compound": "CC(C)(C)c1o[nH]c(=O)c1CC(N)C(=O)O", "note": "(stereo not given)", "Potency": "inactive"}, {"compound": "O=S1(=O)N(CCN2CC=C(c3c[nH]c4cc(F)ccc34)CC2)c2cccc3c2N1CCC3", "Potency": "inactive"}, {"compound": "NC(=O)c1cc(N2CC2)c([N+](=O)[O-])cc1[N+](=O)[O-]", "Potency": "inactive"}, {"compound": "CCCN1CCc2cc(O)cc3c2[C@H]1Cc1ccc(O)c(O)c1-3", "Potency": "26.7 µM (active)"}]}]}
